Experimental findings from PubChem BioAssay (Tox21) are described below.

Records with an inconclusive call do not appear. Entries that show only a call come without a potency. A number with no mark means an inactive call. Active and inactive are the calls of the source. Calls come from the whole dose curve; as a rule, active = well fitted inhibition curve with a large enough effect in the repeat runs; inconclusive = weak or mixed curves; inactive = no such curve, though single readings can be large or run the other way.
Potency is the fitted concentration of half-maximal effect.

Sequence of Cytochrome P450 3A4 (Homo sapiens) (P08684 whole entry, looked up): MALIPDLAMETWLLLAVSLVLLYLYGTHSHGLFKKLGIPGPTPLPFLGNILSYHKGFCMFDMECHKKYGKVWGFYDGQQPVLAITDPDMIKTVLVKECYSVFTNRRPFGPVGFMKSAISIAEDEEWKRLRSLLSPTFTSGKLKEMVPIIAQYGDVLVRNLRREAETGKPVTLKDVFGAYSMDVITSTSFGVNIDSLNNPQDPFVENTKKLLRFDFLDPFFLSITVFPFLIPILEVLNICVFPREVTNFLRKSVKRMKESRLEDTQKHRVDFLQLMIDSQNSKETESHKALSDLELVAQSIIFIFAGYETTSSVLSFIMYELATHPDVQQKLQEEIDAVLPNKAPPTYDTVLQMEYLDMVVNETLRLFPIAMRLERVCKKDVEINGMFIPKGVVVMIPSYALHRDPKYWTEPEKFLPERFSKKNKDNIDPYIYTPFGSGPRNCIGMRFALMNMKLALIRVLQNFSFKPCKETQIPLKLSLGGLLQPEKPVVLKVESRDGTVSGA

This assay has as its target Cytochrome P450 3A4 (Homo sapiens) (UniProt P08684). The assay is described as follows: Cytochrome P450 Family 3 Subfamily A Member 4 (CYP3A4) small molecule antagonists: luciferase reporter qHTS assay (AID 1671201). Note: nearly all actives have a fitted effect of over 50% in size. The conditions noted are these: P450-Glo CYP3A4 enzyme, luciferin luminescence, 1 h; series mostly up to 115 µM. The text has this:
National Center for Advancing Translational Sciences [NCATS]
U.S. Environmental Protection Agency [EPA]
National Institutes of Environmental Health Sciences [NIEHS]
National Toxicology Program [NTP]
U.S. Food and Drug Administration [FDA]
Cytochrome P450 (CYP) enzymes are membrane-bound hemeproteins that play a key role in metabolism of drugs and xenobiotics. Evaluation of the effect of chemicals on CYP isozymes is useful to minimize the adverse drug reactions and toxicities in drug development process. Tox21 chemicals were tested for their effect on CYP enzyme activities by using P450-Glo (TM) screening systems (Promega Corporation, Madison, WI). These systems provide a luminescent method containing proluciferin substrates and are converted to luciferin products by CYP isozymes. The luciferin products formed are detected with a luciferin detection reagent, and the amount of light produced is proportional to CYP activity. P450-Glo (TM) CYP3A4 screening system (Catalog. No. V9910) was used to detect the compounds that interfere in CYP3A4 activity. The positive control compound used for CYP3A4 assay is ketoconazole (Sigma-Aldrich, St. Louis, MO).
Tox21 Assay Protocol Summary:
Two ul of enzyme-substrate mix was dispensed into medium binding white/solid 1536-well plates (Greiner Bio-One North America Inc., Monroe, NC) using a BioRaptr Flying Reagent Dispenser (FRD, Beckman Coulter, Brea, CA). Compounds dissolved in DMSO and positive control (ketoconazole) were transferred to the assay plates at 23 nl using a Pintool station (Wako, San Diego, CA). The assay plates were incubated at room temperature for 10 min. Then 2 ul of NADPH regeneration solution was added to each well of the assay plates using an FRD and incubated at room temperature for 1 h. The reaction was stopped by adding 4 ul of detection reagent using an FRD and after 20 min incubation at room temperature the luminescence signal was measured using a ViewLux plate reader (Perkin Elmer, Shelton, CT). Data were expressed as relative luminescence units.
(A reporter such as luciferase makes a cellular process visible.)
As to `C=CC(=O)OCC(Br)CBr` (stereo not given), the Potency result is “inactive”.

On to `Nc1c(Br)cc([N+](=O)[O-])cc1Br`, for which the Potency entry was “inactive”.

In the case of `CC(C)=NNC(N)=S`, the Potency result is “inactive”.

Take `COc1ccc(OC)c(N=Nc2c(O)ccc3ccccc23)c1`: the Potency was 2.83 µM (active).

`CCSCC`: the Potency entry was “inactive”.

In the case of `O=C(NCc1ncc(C(F)(F)F)cc1Cl)c1c(Cl)cccc1Cl`, the Potency was 8.94 µM (active).

For `CCCCCN=C(N)N/N=C/c1c[nH]c2ccc(OC)cc12`, the Potency result was “inactive”.

With `CC(O)(c1ccc(Cl)cc1)c1ccc(Cl)cc1`, the Potency entry was “inactive”.

Turning to `O=c1[nH]cccc1O`, the Potency result was “inactive”.

Turning to `CCN(CCC#N)c1ccc(N=Nc2ccc([N+](=O)[O-])cc2)cc1`, the Potency result is “inactive”.

Turning to `O=C1CCC(=O)N1`, the Potency entry is “inactive”.

On to `CCn1c2ccccc2c2ccccc21`, for which the Potency result was “inactive”.

Consider `CCOC(=O)[C@H](C)O`, for which the Potency result was “inactive”.

As to `CC1(C)[C@H]2CC[C@]1(C)C(=O)C2`, the Potency entry is “inactive”.

On to `Oc1ccc(Cl)cc1C1CCCC1`, for which the Potency result was “inactive”.

With `O=C1c2ccccc2C(=O)c2c(Cl)cccc21`, the Potency result was “inactive”.

For `CCC1(C)C(=O)N(Cl)C(=O)N1Cl` (stereo not given), the Potency result is “inactive”.

On to `Cc1cc(C)c(O)c(C(C)(C)C)c1`, for which the Potency result was “inactive”.

With `Clc1ccc2c(Cl)ccnc2c1`, the Potency entry was “inactive”.

As for `C[C@H]1O[C@@H](O[C@H]2CC[C@@]3(C)[C@H](CC[C@@H]4[C@@H]3C[C@@H](O)[C@]3(C)[C@@H](C5=CC(=O)OC5)CC[C@]43O)C2)C[C@H](O)[C@@H]1O[C@H]1C[C@H](O)[C@H](O[C@H]2C[C@H](O)[C@H](O[C@@H]3O[C@H](CO)[C@@H](O)[C@H](O)[C@H]3O)[C@@H](C)O2)[C@@H](C)O1`, the Potency result was “inactive”.

Consider `CC(C)C(=O)C(C)C`, for which the Potency entry is “inactive”.

As for `ClC(c1ccccc1)(c1ccccc1)c1ccccc1`, the Potency entry is “inactive”.

For the molecule `CCCCCCCCCCCCN1CCCC1=O`, the Potency entry is “inactive”.

Turning to `CN[C@H]1CC[C@@H](c2ccc(Cl)c(Cl)c2)c2ccc(S(N)(=O)=O)cc21`, the Potency is 28.3 µM (active).

With `CN(C/C=C/c1ccccc1)Cc1cccc2ccccc12`, the Potency result was “inactive”.

In the case of `C=COCCCC`, the Potency entry is “inactive”.

Take `O=C(O)CN(CCCN(CC(=O)O)CC(=O)O)CC(=O)O`: the activity change, negative = inhibition is -1.42% [at 23.6 µM].

Regarding `C=CC(=O)O[C@H]1C[C@@H]2CC[C@@]1(C)C2(C)C`, the Potency result is “inactive”.

Consider `Cc1cccc2c1ccc1ccccc12`, for which the Potency result is “inactive”.

Regarding `C=Cc1ccncc1`, the Potency result is “inactive”.

For the molecule `CC(C)c1ccc2sc3ccccc3c(=O)c2c1`, the Potency result was “inactive”.

For `Cc1cccc(C)c1C`, the Potency result was “inactive”.

Regarding `CN(C[C@@H](CC[N+]12CCC(C3CCCCC3)(CC1)CC2)c1ccc(Cl)c(Cl)c1)C(=O)c1cc(C(F)(F)F)cc(C(F)(F)F)c1`, the Potency is 2.24 µM (active).

With `[Cl][Sc]([Cl])[Cl]`, the Potency result is “inactive”.

With `Clc1cccc(Cl)n1`, the Potency result was “inactive”.

Turning to `NC(=O)C1CO1` (stereo not given), the Potency entry is “inactive”.

On to `CN1CC[C@H](c2c(O)cc(O)c3c(=O)cc(-c4ccccc4Cl)oc23)[C@H](O)C1`, for which the Potency entry is “inactive”.

`CCOC(=O)[C@H](O)[C@@H](O)C(=O)OCC`: the Potency entry was “inactive”.

Regarding `CCCCCCCCSCc1cc(C)c(O)c(CSCCCCCCCC)c1`, the Potency result is “inactive”.

For `Oc1ccc2c(c1)CCC2`, the Potency result is “inactive”.
